Assay results reported in PubChem BioAssay (Tox21).
Results filed as inconclusive are left out. The source made the active and inactive calls. Unless noted, calls follow the shape of the dose curve; as a rule, active = well fitted curve in the direction sought with a large enough effect in the repeat runs; inconclusive = weak or mixed curves; inactive = no such curve, though single readings can be large; an effect the other way counts as inactive or inconclusive.

Experiments:
[1] = molecular target: Thyrotropin receptor (Homo sapiens) (UniProt P16473); test: qHTS assay to identify small molecule agonists of the thyroid stimulating hormone receptor (TSHR) signaling pathway (AID 1224843; calls by dose curve; also: nearly all actives have a fitted effect of over 45% in size)
Thyrotropin receptor (Homo sapiens), sequence (P16473 whole entry, looked up): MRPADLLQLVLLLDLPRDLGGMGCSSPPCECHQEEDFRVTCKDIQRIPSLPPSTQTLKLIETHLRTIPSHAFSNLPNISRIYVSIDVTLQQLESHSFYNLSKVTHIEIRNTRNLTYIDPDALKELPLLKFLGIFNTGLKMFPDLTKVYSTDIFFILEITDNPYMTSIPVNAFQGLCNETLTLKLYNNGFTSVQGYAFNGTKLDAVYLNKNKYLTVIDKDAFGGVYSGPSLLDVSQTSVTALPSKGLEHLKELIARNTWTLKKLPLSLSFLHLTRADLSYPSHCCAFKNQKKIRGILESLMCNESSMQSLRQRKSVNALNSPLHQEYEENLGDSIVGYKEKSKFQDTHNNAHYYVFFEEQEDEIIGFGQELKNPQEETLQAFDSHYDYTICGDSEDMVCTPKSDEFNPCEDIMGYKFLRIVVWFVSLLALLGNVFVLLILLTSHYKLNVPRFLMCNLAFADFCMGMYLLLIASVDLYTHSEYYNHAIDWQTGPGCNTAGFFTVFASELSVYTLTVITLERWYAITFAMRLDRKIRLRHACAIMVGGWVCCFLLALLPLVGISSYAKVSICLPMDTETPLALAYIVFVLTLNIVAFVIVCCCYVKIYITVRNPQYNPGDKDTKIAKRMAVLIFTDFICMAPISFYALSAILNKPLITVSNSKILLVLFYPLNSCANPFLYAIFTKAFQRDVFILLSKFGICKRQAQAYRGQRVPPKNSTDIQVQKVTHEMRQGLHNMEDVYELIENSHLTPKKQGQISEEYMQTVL
Outline: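 Agonist-mode screen: TSHR HEK293 cells received test chemicals for half an hour at room temperature, then HTRF cAMP detection reagents for one hour prior to fluorescence measurement. Each chemical ran as a 15-concentration series, triplicated.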

[2] = qHTS assay to identify small molecule agonists of the hypoxia (HIF-1) signaling pathway - cell viability counter screen (AID 1224844; calls by dose curve; also: nearly all actives have a fitted effect of over 50% in size)
Outline: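 Viability counter screen: HRE-bla ME-180 cells plated 5 hrs before compound addition, treated 17 hrs at 37C and 5% CO2, then CellTiter-Glo added after the FRET reporter read; luminescence after 30 min.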

[3] = qHTS assay to identify small molecule agonists of H2AX (AID 1224845; active = well fitted activation curve with a large enough effect in the signal ratio in the repeat runs, not every such curve was filed as active; the % refers to the signal ratio)
Outline: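 Wild-type CHO-K1 cells, plated overnight, exposed 3hr at 37C to 15 concentrations (0.76% DMSO final). Lysed, then HTRF anti-pH2AX (S139) cryptate and anti-H2AX-d2 antibodies, 24 hr room temperature; 665/620 nm emission read.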

[4] = qHTS assay to identify small molecule agonists of the hypoxia (HIF-1) signaling pathway (AID 1224846; active = well fitted activation curve with a large enough effect in the signal ratio in the repeat runs, not every such curve was filed as active; the % refers to the signal ratio)
Outline: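 Agonist mode reporter screen. ME-180 cells stably expressing bla under HRE control received test compounds in DMSO for 17 hrs (37C, 5% CO2), and beta-lactamase activity was then detected with the CCF4-AM FRET substrate.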

[5] = qHTS assay to identify small molecule agonists of H2AX - cell viability counter screen (AID 1224847; calls by dose curve; also: top concentration of the series differs between compounds; nearly all actives have a fitted effect of over 30% in size)
Outline: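 Compounds tested at 15 concentrations were incubated 3 hr at 37C with wild-type CHO-K1 cells; cellular ATP-based luminescence (CellTiter-Glo) indicated viability.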

[6] = qHTS assay to identify small molecule antagonists of the estrogen related receptor (ERR) signaling pathway from Tox21 library (AID 1224848); also: nearly all actives have a fitted effect of over 50% in size
Outline: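 Quantitative high-throughput format: ERR reporter cells (2,000/well) pre-incubated 6 h, treated 18 h at 37 C with compounds in DMSO alongside positive and negative controls, then read by ONE-Glo luminescence.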

[7] = qHTS RealTime-Glo MT Cell Viability Assay in HepG2 cells - 24 hour (AID 1224867); also: nearly all actives have a fitted effect of over 50% in size
Outline: (§1)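 HepG2 cells (600/well) were dispensed with RealTime-Glo reagents, incubated 5 h at 37 °C, then treated with compounds in DMSO for up to 40 h. Nonlytic NanoLuc luminescence reflecting viable cells was read at each stated time point.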

[8] = qHTS RealTime-Glo MT Cell Viability Assay in HEK293 cells - 32 hour (AID 1224868); also: top concentration of the series differs between compounds; nearly all actives have a fitted effect of over 50% in size
Outline: (§2)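 HEK293 cells seeded with NanoLuc/prosubstrate reagent, rested 5 h at 37 C, then dosed and kept at 37 C up to 40 h. Nonlytic real-time luminescence from viable cells read at 0, 8, 16, 24, 32 and 40 h.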

[9] = A CellTox Green Cytotoxicity Assay to monitor cytotoxicity in HEK293 cells - 0 hour (AID 1224869); also: nearly all actives have a fitted effect of over 50% in size
Outline: (§3)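 Dead-cell fluorescence measured kinetically: asymmetric cyanine dye, HEK293, 600 cells/well, 5 h settle, 23 nL cpd/DMSO, 37 C, reads 0–40 h every 8 h.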

[10] = qHTS RealTime-Glo MT Cell Viability Assay in HepG2 cells - 40 hour (AID 1224870); also: nearly all actives have a fitted effect of over 50% in size
Outline: (§4)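 HepG2 cells (600/well) mixed with RealTime-Glo MT reagent, settled 5 h at 37 C/5% CO2 before compound addition. Nonlytic NanoLuc luminescence from viable-cell prosubstrate reduction read repeatedly during 40 h treatment at 37 C.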

[11] = A CellTox Green Cytotoxicity Assay to monitor cytotoxicity in HEK293 cells - 40 hour (AID 1224871); also: nearly all actives have a fitted effect of over 45% in size
Outline: as §3

[12] = qHTS RealTime-Glo MT Cell Viability Assay in HEK293 cells - 16 hour (AID 1224872)
Outline: as §2

[13] = qHTS RealTime-Glo MT Cell Viability Assay in HepG2 cells - 8 hour (AID 1224873); also: nearly all actives have a fitted effect of over 55% in size
Outline: as §4

[14] = qHTS RealTime-Glo MT Cell Viability Assay in HEK293 cells - 40 hour (AID 1224874); details: RealTime-Glo luminescence; max response: stronger effect = lower value; also: nearly all actives have a fitted effect of over 50% in size
Outline: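 600 HEK293 cells per well, dispensed already mixed with RealTime-Glo MT reagents. Compound dosing came 5 h later. The same wells were read for luminescence at 0, 8, 16, 24, 32 and 40 h of exposure at 37 C.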

[15] = A CellTox Green Cytotoxicity Assay to monitor cytotoxicity in HEK293 cells - 24 hour (AID 1224875); also: nearly all actives have a fitted effect of over 45% in size
Outline: as §3

[16] = A CellTox Green Cytotoxicity Assay to monitor cytotoxicity in HepG2 cells - 16 hour (AID 1224876); also: nearly all actives have a fitted effect of over 45% in size
Outline: (§5)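 First, HepG2 cells (600/well) mixed with reagent were plated; second, after 5 h at 37 C they received compounds via pintool; third, fluorescence was measured at 0 h through 40 h at 8 h intervals.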

[17] = qHTS RealTime-Glo MT Cell Viability Assay in HepG2 cells - 32 hour (AID 1224877); also: nearly all actives have a fitted effect of over 55% in size
Outline: as §1

[18] = A CellTox Green Cytotoxicity Assay to monitor cytotoxicity in HepG2 cells - 40 hour (AID 1224879); also: nearly all actives have a fitted effect of over 40% in size
Outline: as §5

[19] = A CellTox Green Cytotoxicity Assay to monitor cytotoxicity in HepG2 cells - 24 hour (AID 1224878); also: nearly all actives have a fitted effect of over 45% in size
Outline: as §5

[20] = qHTS assay to identify small molecule agonists of the estrogen related receptor (ERR) signaling pathway from Tox21 library (AID 1224849; calls by dose curve; also: nearly all actives have a fitted effect of over 15% in size); details: ERR reporter cell line, ONE-Glo luciferase, 18 h; at 92.4 µM (top of the series) unless noted
Outline: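 Quantitative HTS in agonist format: NTP ERR cell line, compounds transferred in DMSO after 6 h plating, 18 h incubation at 37 C, ONE-Glo luminescence endpoint.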
% is scaled to controls: 0 for no effect and ±100 for the full control effect.

COC(=O)c1ccc2cc(C(=O)OC)ccc2c1
inactive: activation [1] 2.3% [at 19 µM] | activity change, negative = cytotoxicity [2] 1.66% [at 15.8 µM] | activation (H2AX phosphorylation) [3] 0.148% [at 31.6 µM] | activation [4] -0.33% [at 15.8 µM] | activity change, negative = cytotoxicity [5] 2.5% [at 31.6 µM] | activity, negative = inhibition [6] 23.9% [at 19 µM] | activity change, negative = cytotoxicity [7] 2.88% [at 15.8 µM] | activity change, negative = cytotoxic [8] -1.06% [at 15.8 µM] | cytotoxicity [9] 2.02% [at 15.8 µM] | activity change, negative = cytotoxic [10] -0.864% [at 15.8 µM] | cytotoxicity increase [11] 3.01% [at 15.8 µM] | activity change, negative = cytotoxicity [12] -1.54% [at 15.8 µM] | viability change, negative = cytotoxic [13] 6.16% [at 15.8 µM] | max response [14] -1.06% | activity change [15] 4.58% [at 15.8 µM, stronger effect = higher value] | cytotoxicity increase [16] -13.5% [at 15.8 µM] | activity change, negative = cytotoxic [17] 0.0732% [at 15.8 µM] | cytotoxicity increase [18] -18% [at 15.8 µM]

CCCCCCC
inactive: Potency [1] | Potency [2] | Potency [3] | outcome [4] | Potency [5] | Potency [7] | Potency [8] | Potency [9] | Potency [10] | Potency [11] | Potency [12] | outcome [13] | max response [14] -15.1% | Potency [15] | Potency [16] | Potency [17] | Potency [18]

CCCCNc1cc(C(=O)O)cc(S(N)(=O)=O)c1Oc1ccccc1
inactive: Potency [1] | Potency [2] | Potency [3] | outcome [4] | Potency [5] | Potency [7] | Potency [8] | Potency [9] | Potency [10] | Potency [11] | Potency [12] | outcome [13] | max response [14] 0.323% | Potency [15] | Potency [17] | Potency [19] | Potency [18]

Oc1ccccc1C=NCc1ccccc1
inactive: Potency [1] | Potency [2] | Potency [3] | outcome [4] | Potency [5] | Potency [7] | Potency [8] | Potency [9] | Potency [10] | Potency [11] | Potency [12] | outcome [13] | max response [14] 1.18% | Potency [15] | Potency [16] | Potency [17] | Potency [19] | Potency [18]

CCOC(=O)[C@H](CCc1ccccc1)N[C@@H](C)C(=O)N1Cc2cc(OC)c(OC)cc2C[C@H]1C(=O)O
inactive: Potency [1] | Potency [2] | Potency [3] | outcome [4] | Potency [5] | Potency [7] | Potency [8] | Potency [9] | Potency [10] | Potency [11] | Potency [12] | outcome [13] | max response [14] 3.96% | Potency [15] | Potency [16] | Potency [17] | Potency [19] | Potency [18]

CN1CCN(C2=Nc3cc(F)ccc3Cc3ccccc32)CC1
inactive: Potency [1] | Potency [2] | Potency [3] | outcome [4] | Potency [5] | Potency [6] | activity change, positive = activation [20] 0.425% [at 42.5 µM] | Potency [7] | Potency [9] | Potency [10] | Potency [11] | Potency [12] | outcome [13] | Potency [15] | Potency [16] | Potency [17] | Potency [19] | Potency [18]

Cc1cc(NS(=O)(=O)c2ccc(N)cc2)nc(C)n1
inactive: Potency [1] | Potency [2] | Potency [3] | outcome [4] | Potency [5] | Potency [7] | Potency [8] | Potency [9] | Potency [10] | Potency [11] | Potency [12] | outcome [13] | max response [14] -0.863% | Potency [15] | Potency [17]
